# Compound activity from PubChem BioAssay.
# Hits are enriched below; roughly 4.8% of the tested compounds scored in any of these assays.
# SMARCA2 activ – SMARCA2 function activation, primary screen | 370,000 tested, 1% active | MG213 cells, MMTV-luciferase reporter, dexamethasone, overnight | AID 652017 | activation, % at 9.1 µM; in the data active = activation above about 7.8%
# ssDAF-12 act – S. stercoralis DAF-12 activation, primary screen; HEK293 ssDAF-12/GRIP1 lit1-tk-luc reporter, luminescence; % of 3 µM dafachronic acid response; 370,000 tested, 1% active; AID 652126; activation, % at 6.8 µM;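 active = activation above the mean over all tested compounds plus 3 SD, cut at about 0.9% in these data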
# DAX1 inh-1 – inhibitors of human orphan nuclear receptor DAX1 (NR0B1) | P51843 | HEK293 Gal4-DAX1 luciferase reporter, luminescence | inhibition, % at 6.75 µM | 340,000 tested, 0.99% active | AID 504766;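 active = inhibition above the mean over all tested compounds plus 3 SD, cut at about 4.2% in these data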;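 note: inhibition shows as a rise in luminescence from relieved DAX1 repression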
# Target sequence (P51843 207-470 limits assumed): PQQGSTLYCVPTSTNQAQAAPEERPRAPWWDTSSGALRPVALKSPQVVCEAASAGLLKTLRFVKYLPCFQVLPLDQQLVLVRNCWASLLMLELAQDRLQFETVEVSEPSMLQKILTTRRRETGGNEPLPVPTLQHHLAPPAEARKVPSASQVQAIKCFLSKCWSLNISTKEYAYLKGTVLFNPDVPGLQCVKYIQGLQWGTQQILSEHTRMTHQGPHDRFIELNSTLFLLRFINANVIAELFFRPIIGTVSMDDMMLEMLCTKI
# DAX1 inh-2 – DAX1 (NR0B1) inhibition, primary screen; HEK293T StAR-luciferase reporter, SF-1/DAX-1 repression relief; inhibition, % at 6.8 µM; 370,000 tested, 1.1% active;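 active = inhibition above the mean over all tested compounds plus 3 SD, cut at about 3.6% in these data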;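 note: higher inhibition means more luminescence from relief of DAX-1 repression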
# hgDAF-12 ag – activates the H. glycines DAF-12 receptor ligand-binding domain. activation, % at 6.8 µM. 370,000 tested, 1.8% active. HEK293 GAL4-hgDAF12 UAS-luciferase reporter, agonist luminescence; normalized to butyrate control;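 active = activation above a cutoff set at the mean of all screened compounds plus 3 SD, cut at about 10% in these data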
# hcDAF-12 act – activates DAF-12 receptor from parasite H. contortus; HEK293 hcDAF-12 lit1-tk-luc reporter, luminescence; 0% DMSO, 100% Δ7-dafachronic acid; activation, % at 6.8 µM; 370,000 tested, 1.4% active;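 active = activation above the mean of all tested compounds plus 3 SD, cut at about 5.5% in these data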
# DAX1 conf – confirmation of human DAX1 (NR0B1) inhibitors | 2,400 tested, 87% active | AID 652134 | shares compounds with DAX1 inh-2 | HEK293T StAR-promoter luciferase reporter, SF-1/DAX-1 repression | inhibition, % at 6.8 µM;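 active = inhibition above the average of every tested compound plus 3 SD, cut at about 3.8% in these data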;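 note: active compounds raise luminescence by relieving repression of the StAR reporter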
# Target sequence (P51843 whole entry, looked up): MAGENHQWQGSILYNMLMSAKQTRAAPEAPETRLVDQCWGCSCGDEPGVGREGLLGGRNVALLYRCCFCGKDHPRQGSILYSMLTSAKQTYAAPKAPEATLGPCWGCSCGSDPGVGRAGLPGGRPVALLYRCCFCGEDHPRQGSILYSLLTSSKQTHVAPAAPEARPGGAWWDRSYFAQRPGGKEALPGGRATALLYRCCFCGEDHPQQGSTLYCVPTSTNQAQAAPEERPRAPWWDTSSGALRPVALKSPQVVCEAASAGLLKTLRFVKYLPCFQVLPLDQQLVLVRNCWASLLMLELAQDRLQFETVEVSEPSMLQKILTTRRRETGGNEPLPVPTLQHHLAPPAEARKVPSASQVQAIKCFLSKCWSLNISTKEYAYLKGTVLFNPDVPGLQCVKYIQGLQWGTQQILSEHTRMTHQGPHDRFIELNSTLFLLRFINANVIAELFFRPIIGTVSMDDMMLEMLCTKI
# SF1 mutant ctr – counter-screen for DAX1 inhibitors: nonselective inhibitors with SF-1 AF2 mutant | shares compounds with DAX1 inh-2 | HEK293 StAR-luciferase, luminescence | inhibition, % at 6.8 µM | 2,400 tested, 78% active | AID 652136;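 active = inhibition above the mean of all tested compounds plus 3 SD, cut at about 3% in these data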
# SMARCA2 conf – SMARCA2 activation, confirmation screen; shares compounds with SMARCA2 activ; MG213 cells, MMTV-luciferase with dexamethasone, luminescence, overnight; MG213 cells expressing E1A, Rb sequestered; DMSO wells 0%, reference activator 100%; activation, % at 9.1 µM; 3,500 tested, 30% active; AID 652260;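 active = activation above its plate's cutoff, the mean activation of tested wells plus 3 SD, cut at about 7.9% in these data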
# GAL4-VP16 Luc – counter-screen for SMARCA2 activators: GAL4-VP16 luciferase reporter activation; shares compounds with SMARCA2 activ; HEK293 GAL4-VP16 pG5luc reporter, luciferase luminescence; scaled: DMSO wells 0%, SAHA wells 100%; activation, % at 9.1 µM; 3,500 tested, 41% active;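 active = activation above the solvent-only control well mean plus 3 SD, averaged across control plates, cut at about 5.2% in these data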
# LXRb hcDAF ctr – counter-screen for hcDAF-12 agonists: agonists of human LXR-beta; shares compounds with hcDAF-12 act; HEK293 Gal4-LXR tk-luc reporter, luminescence, 24 h; normalized: DMSO 0%, positive control 100%; activation, % at 6.8 µM; 3,400 tested, under 10 active; AID 743027;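 active = mean percent activation of the reporter above a cutoff set as the average over tested compounds plus their standard deviation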
# hcDAF12 conf – confirmation of H. contortus DAF-12 agonists; 3,400 tested, 61% active; shares compounds with hcDAF-12 act; HEK293 hcDAF-12 lit1-tk-luc reporter, luminescence; % of Δ7-dafachronic acid response; activation, % at 6.8 µM;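 active = mean activation across triplicate tests above the threshold derived from the earlier primary screen, cut at about 5.5% in these data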
# hgDAF12 ag – confirmation of H. glycines DAF-12 agonists | shares compounds with hgDAF-12 ag | HEK293 GAL4-hgDAF12 luciferase reporter, agonist mode; percent of butyrate response | activation, % at 6.8 µM | 3,300 tested, 80% active | AID 743050;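 active = mean activation over triplicate wells above the hit cutoff derived from the earlier primary screen, cut at about 11% in these data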
# LXR ag 2 – activates human LXR-beta, counter-screen for DAF-12 agonists | shares compounds with hgDAF-12 ag | HEK293 Gal4-LXR luciferase reporter, 24 h | activation, % at 6.8 µM | 3,300 tested, under 10 active;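 active = mean activation of the triplicate above a set limit carried over from the primary screen, none filed active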
# A number is an active result; i = inactive; nt = not tested or not shown.
SMILES,SMARCA2 activ,ssDAF-12 act,DAX1 inh-1,DAX1 inh-2,hgDAF-12 ag,hcDAF-12 act,DAX1 conf,SF1 mutant ctr,LXRb hcDAF ctr,hcDAF12 conf,others
CCc1ccc(-c2cc(C(=O)Nn3cnnc3)c3ccccc3n2)cc1,i,i,i,6.0,i,11,11,4.2,i,11,
CCC(=O)Nc1cccc2cccnc12,i,i,i,i,i,i,nt,nt,nt,nt,
COc1ccc(OCc2cc(C(=O)N3CCOCC3)no2)c(Cl)c1,i,i,i,7.4,13.3,i,9.8,7.5,nt,nt,hgDAF12 ag=14.9;LXR ag 2=i
Cc1ccc2nc(-c3ccc(F)cc3)c(CC3CCCCC3)n2c1,i,1.5,nt,6.6,13.9,9.7,i,5.0,i,i,hgDAF12 ag=i;LXR ag 2=i
CCOC(=O)c1ccc(N/C=C/C(=O)c2ccco2)cc1,i,i,i,4.7,15,i,12,7.1,nt,nt,hgDAF12 ag=17;LXR ag 2=i
COc1ccccc1N1CCN(C(=O)c2ccccc2Oc2ccccc2)CC1,i,i,i,i,i,i,nt,nt,nt,nt,
O=C(CCc1nnc(CCCc2ccccc2)o1)NCCc1ccccc1,i,i,i,i,i,i,nt,nt,nt,nt,
CCCC(=O)Nc1nc(-c2ccc3c(c2)OCCO3)cs1,i,i,i,5.6,14,i,6.5,4.8,nt,nt,hgDAF12 ag=11;LXR ag 2=i
COc1cccc(-c2noc(-c3ccc4c(c3)OCO4)n2)c1,i,1.8,4.3,6.1,17.4,i,13.2,4.0,nt,nt,hgDAF12 ag=17.1;LXR ag 2=i
O=C1c2ccccc2C(=O)N1Cc1cc(Cl)c(O)c([N+](=O)[O-])c1,i,i,i,i,i,i,nt,nt,nt,nt,
CCCCSc1ncnc2c1ncn2C1CCCCO1 (stereo unspecified),i,i,5.9,5.4,17,i,11,6.0,nt,nt,hgDAF12 ag=16;LXR ag 2=i
O=C(Nc1nc(-c2nc3ccccc3s2)cs1)C1COc2ccccc2O1 (stereo unspecified),i,i,i,i,i,i,nt,nt,nt,nt,
O=C(O)c1ccc(Nc2nc3c(s2)CCCC3)cc1,i,i,i,i,i,i,nt,nt,nt,nt,
Cc1sc2c(c1C)C(=O)NC(c1ccccc1F)N2 (stereo unspecified),i,i,i,i,i,i,nt,nt,nt,nt,
NC(=O)c1ccsc1NC(=O)CSc1nnc2ccccn12,i,i,i,i,i,i,nt,nt,nt,nt,
COc1ccc2nc(NC(=O)c3ccoc3C)sc2c1,i,i,i,5.5,14.8,9.9,14.2,4.4,i,5.9,hgDAF12 ag=19.1;LXR ag 2=i
Cc1ccnc(NC(=O)/C=C/c2ccccc2[N+](=O)[O-])c1,i,1.8,nt,5.0,21,9.3,14,8.1,i,8.3,hgDAF12 ag=20;LXR ag 2=i
COc1ccc(S(=O)(=O)n2c([N+](=O)[O-])cnc2C)c(C)c1C,i,i,i,i,i,i,nt,nt,nt,nt,
COc1ccc(CNc2nc3ccccc3n2C)c(OC)c1,8.0,i,i,6.4,13,i,12,7.4,nt,nt,SMARCA2 conf=10;GAL4-VP16 Luc=10;hgDAF12 ag=15;LXR ag 2=i
Clc1cccc(-c2nc3c4ccccc4ccn3c2Cc2ccccc2)c1,i,i,nt,i,i,i,nt,nt,nt,nt,
Cc1nc(N)sc1-c1csc(Nc2ncccn2)n1,56,i,i,5.4,16,i,8.4,4.8,nt,nt,SMARCA2 conf=106;GAL4-VP16 Luc=13;hgDAF12 ag=13;LXR ag 2=i
CCC(=O)Nc1cc(-c2cc3ccccc3oc2=O)ccc1OC,9.3,i,i,5.0,14,i,9.3,6.0,nt,nt,SMARCA2 conf=11;GAL4-VP16 Luc=9.6;hgDAF12 ag=15;LXR ag 2=i
Cc1ccc(NCc2nc3ccccc3n2C)cc1,i,3.5,i,6.3,14,15,15,8.2,i,17,hgDAF12 ag=18;LXR ag 2=i
Cc1ccccc1Oc1nc2c(c(=O)n(C)c(=O)n2C)n1C,i,i,i,i,i,i,nt,nt,nt,nt,
Cn1c(=O)cc(NCc2ccccc2)[nH]c1=O,i,i,i,i,i,i,nt,nt,nt,nt,
SMILES,SMARCA2 activ,ssDAF-12 act,DAX1 inh-1,DAX1 inh-2,hgDAF-12 ag,hcDAF-12 act,DAX1 conf,SF1 mutant ctr,LXRb hcDAF ctr,hcDAF12 conf,others
Cc1nc(-c2ccccc2)sc1-c1ccn[nH]1,12,i,i,9.2,14,8.8,16,10,i,i,SMARCA2 conf=14;GAL4-VP16 Luc=13;hgDAF12 ag=17;LXR ag 2=i
CCCNC(=O)C(=O)c1cccn1-c1ccsc1C(=O)OC,i,i,i,i,i,i,nt,nt,nt,nt,
CN(C(=O)COC(=O)c1ccccc1Cc1ccccc1)c1c(N)n(Cc2ccccc2)c(=O)[nH]c1=O,i,i,i,i,i,i,nt,nt,nt,nt,
COc1ccccc1NC(=O)CSc1nc(O)c(Cc2ccccc2)c(=O)[nH]1,i,i,i,i,i,i,nt,nt,nt,nt,
CCOC(=O)C1=CCC(c2cc3ccccc3[nH]2)NC1 (stereo unspecified),11,1.1,nt,5.7,15,8.0,8.9,5.0,i,6.4,SMARCA2 conf=i;GAL4-VP16 Luc=7.0;hgDAF12 ag=19;LXR ag 2=i
CC(C)(C)c1csc(NC(=O)c2c(F)c(F)c(F)c(F)c2F)n1,i,i,i,i,i,i,nt,nt,nt,nt,
CCN(CC)c1cc(-c2ccccc2)ncn1,i,i,i,i,i,i,nt,nt,nt,nt,
CCOC(=O)c1ccc(CNC(=O)c2cc(COc3ccccc3SC)on2)o1,i,i,i,5.4,14.6,i,8.8,4.5,nt,nt,hgDAF12 ag=17.8;LXR ag 2=i
O=C(Nc1ccc(F)cc1F)N1CCCCCC1,i,i,i,i,i,i,nt,nt,nt,nt,
NS(=O)(=O)c1ccc(Cl)c(C(=O)Nc2ccccc2[N+](=O)[O-])c1,i,i,i,i,i,i,nt,nt,nt,nt,
COc1ccc(/C=N/Nc2cc(OC)ncn2)cc1,i,2.2,i,6.5,14,9.2,15,7.2,i,9.4,hgDAF12 ag=16;LXR ag 2=i
